Assay outcomes as filed in PubChem.
Rows were chosen to be rich in hits. Some 19% of all compounds tested hit in one or more screens of this group.
IL-1B inflam inh = inhibitors of inflammasome signaling (IL-1 beta secretion) | THP-1 LPS/ATP IL-1B secretion, AlphaLISA, 16 h; stronger effect = lower value | activity change, % at 57.5 µM | 360,000 tested, 4.7% active | AID 743279; in the data active = activity change below about -50%; inconclusive = mostly about -30% to -49%
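Secreted IL-1B measured by AlphaLISA bead assay after 16 h compound exposure of THP-1 cells; compounds (final up to 57.5 uM) added 1 h before LPS (250 ng/mL) and ATP (1.25 mM) stimulation; lower signal means less secretion.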
DT40 TDP1 no CPT = qHTS for Inhibitors of human tyrosyl-DNA phosphodiesterase 1 (TDP1): qHTS in cells in absence of CPT; DT40 Tdp1-/- hTDP1 cells, no CPT, ATP luminescence, 48 h; 420,000 tested, 15% active; AID 686978, 2013; Potency, µM (doses to about 46.2 µM), without a hit: at the highest dose activity change, negative = growth inhibition, most hits filed as inhibitors; also: potency is read from the fitted curve at half-maximal effect; nearly all actives have a fitted effect of over 55% in size
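Readout: luminescence from CellTiter-Glo after 30 min in the dark at RT. Cells: DT40 Tdp1-/- with stable hTDP1, 400/well. Exposure: compounds alone, ≥48 hr, 37 °C.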
HT1080-NT tox = kills 2HG-producing HT-1080-NT fibrosarcoma cells; Potency, µM (series often up to 46.1 µM), for inactives: top-dose activity, negative = less viability, hits mostly cytotoxic; 360,000 tested, 1.6% active; HT-1080-NT fibrosarcoma viability, CellTiter-Glo ATP luminescence, 48 h;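 also: NT is the 2HG producing partner of a matched IDH1 knockdown line; potency is read from the fitted curve at half-maximal effect; 0% = DMSO-treated cells and -100% = media-only wells without cells; nearly all actives have a fitted effect of over 55% in size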
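Fibrosarcoma NT cells, 750 per well in 5% FBS RPMI, were exposed to compound for 48 hours. Viability: CellTiter-Glo luminescence.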
TDP1 cell CPT = growth inhibition of DT40 Tdp1-/-;hTDP1 cells with camptothecin (screen for TDP1 inhibitors); Potency, µM (doses to about 46.2 µM), inactives show at the top dose activity change, negative = growth inhibition, usual class: inhibitors; 420,000 tested, 12% active; chicken DT40 Tdp1-/-;hTDP1 cells + 20 nM CPT, ATP luminescence, 48 h; also: potency is read from the fitted curve at half-maximal effect; nearly all actives have a fitted effect of over 55% in size
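Chicken DT40 Tdp1-/- cells complemented with human TDP1, 400 cells/well, exposed to compounds plus 20 nM camptothecin for at least 48 h at 37 C; viability read as ATP content by CellTiter-Glo luminescence.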
HT1080 IDH1KD tx = HT-1080 IDH1 knockdown cell toxicity (counter line); Potency, µM (top dose mostly 46.1 µM), without a hit: top-dose activity, negative = toxicity, usual class: cytotoxic; 360,000 tested, 2% active; AID 686971; HT-1080 IDH1 knockdown viability, ATP luminescence, 48 h;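 also: potency is read from the fitted curve at half-maximal effect; 0% = DMSO wells and -100% = cell-free medium wells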
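IDH1KD HT-1080 cells, 750/well, RPMI + 5% FBS; compound pinned after 2 h settling; 48 h, 37 °C; CellTiter-Glo luminescence; % activity normalised to DMSO and no-cell wells; curves fitted, classed by r2 and efficacy.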
* marks the source's active call; other numbers are inactive results; i = inactive; ? = inconclusive; . = no result given. Unless noted, calls follow the shape of the dose curve; as a rule, active = well fitted curve in the direction sought with a large enough effect; inconclusive = small, poorly fitted or top-dose-only effect, or another doubt; inactive = no such curve, though single readings can be large; an effect the other way counts as inactive or inconclusive. Unless noted, % is scaled to controls: 0 for no effect and ±100 for the full control effect.

SMILES | IL-1B inflam inh | DT40 TDP1 no CPT | HT1080-NT tox | TDP1 cell CPT | HT1080 IDH1KD tx
O=C(CSc1nnc(-c2ccc3c(c2)OCO3)o1)Nc1ncc(C(F)(F)F)cc1Cl | 25 | 16µM* | -1% | ? | 0%
COc1ccc(OCCCC(=O)Nc2cc(S(=O)(=O)N3CCCCC3)ccc2C)cc1 | -7 | ? | -22% | 21µM* | -28%
CC(C)(C)C(c1nc2ccccc2[nH]1)n1c(-c2cc(Cl)cc(Cl)c2)nc2ccccc21 (centres undefined) | 0 | 16µM* | ? | ? | ?
CC(C)(C)c1ccc(N2C(=O)CSC2c2cccnc2)cc1 (centres undefined) | 13 | 8.2µM* | 1% | ? | -1%
COC(=O)c1cc(=O)n(Cc2ccco2)c(=Nc2ccc(F)cc2)s1 | -18 | ? | 23µM* | 21µM* | ?
CCN1C(=O)[C@H]2[C@@H](c3ccc(-c4cccc(Cl)c4)cc3)N[C@@](C)(C(=O)OC)[C@H]2C1=O | -5 | 13µM* | 0% | 16µM* | -12%
Cc1nn(CC(=O)NCc2cc3ccccc3[nH]2)c(C)c1[N+](=O)[O-] | -65* | -20% | 0% | -26% | -3%
O=C(CN1C(=O)NC2(CCCC2)C1=O)Nc1nc(-c2ccc(F)cc2)cs1 | -23 | -21% | 2% | -19% | -15%
COc1ccc(OCC(=O)N(Cc2cccs2)c2ccc(OC)cc2)cc1 | . | 23µM* | . | 16µM* | .
CC(C)c1cnc2c(c1SCC(=O)Nc1ccc(OC(F)(F)F)cc1)c(=O)n(C)c(=O)n2C | . | 8.2µM* | . | 9.2µM* | .
O=C(NCc1ccccc1C(F)(F)F)C1CC(c2cccc(F)c2)=NO1 (centres undefined) | -11 | 2% | 14% | -1% | 10%
COc1cc(S(=O)(=O)N2CCN(C(=O)c3cccs3)CC2)ccc1NC(C)=O | 22 | 1% | 1% | 1% | 9%
CC(c1nnc(SCC(=O)c2c(N)n(C3CC3)c(=O)[nH]c2=O)n1-c1ccc(F)cc1)N(C)C (centres undefined) | -4 | 2.9µM* | -1% | 4% | 2%
CN1CCN(c2ncnc3c2ncn3[C@H]2CN(Cc3cccs3)C[C@@H](CO)O2)CC1 | 24 | -20% | 2% | ? | ?
CCC(C(=O)Nc1cccc(C(F)(F)F)c1)c1ccccc1 (centres undefined) | 2 | ? | ? | ? | ?
NC(=O)c1nnn(Cc2cc(Cl)c(C(=O)c3ccc(Cl)cc3)c(Cl)c2)c1N | 0 | 16µM* | 9.2µM* | 4.6µM* | 4.1µM*
O=C(CN1CC(c2ccccc2)CC1=O)N/N=C/c1cc(Br)ccc1O (centres undefined) | 71 | 6.5µM* | ? | 8.2µM* | ?
COc1cc(/C=N/Nc2nncn2/N=C/c2ccc(O)c(OC)c2)ccc1O | 17 | ? | 21µM* | ? | 15µM*
Brc1ccc(-c2noc3c2-c2nc(C4CCCCC4)sc2CC3)cc1 | 19 | -8% | 20% | -8% | 12%
O=C(CC12CC3CC(CC(C3)C1)C2)Nc1ccccc1N1CCOCC1 | -5 | 10µM* | -2% | ? | -8%
Cc1ccc(S(=O)(=O)N2CCCCC2)cc1NC(=O)COc1ccccc1 | 14 | ? | -21% | ? | -22%
O=S(=O)(c1ccc(F)cc1)c1nc(-c2ccccc2F)oc1N1CCCCC1 | -11 | ? | -7% | ? | -12%
CCOC(=O)C1CCCN(Cc2cccc(Oc3ccccc3)c2)C1 (centres undefined) | 2 | -18% | 7% | ? | 5%
CCOC(=O)N1CCc2c(sc3c2c(=O)n(-c2ccc(Cl)cc2)c(=O)n3Cc2cccc(OC)c2)C1 | . | -3% | . | ? | .
